From PubChem BioAssay (NCATS)
Records with an inconclusive call do not appear. A call without a number means that no potency is given here. Values without a mark were called inactive. Activity calls are given as the source filed them. Unless noted, calls come from the whole dose curve; as a rule, active = well fitted curve in the direction sought with a large enough effect; inconclusive = small, poorly fitted or top-dose-only effect, or another doubt; inactive = no such curve, though single readings can be large; an effect the other way counts as inactive or inconclusive. *1 amine or outer side, *2 acyl side, *3 side chain or, on linkers, in order; H or OH if unused. Where a SMILES comes first, the peptide text is derived from it. [ ]: non-standard residue; d: D form. X13 = O=C(C(CC(O)CO)O[*:1])[*:2]; NMeV = CN[CH](C(=O)O)C(C)C; NMeA = CN[CH](C)C(=O)O; βAla = NCCC(=O)O

Tests used:
[1] = molecular target: Calcium and integrin-binding protein 1 (Homo sapiens) (UniProt Q99828); test: Primary qHTS for Identification of Calcium Integrin Binding Protein 1 (CIB1) Competitor (AID 1508620);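 note: GST tagged CIB1 binding a fluorescein labelled alphaIIb integrin peptide tracer; top concentration of the series differs between compounds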
Calcium and integrin-binding protein 1 (Homo sapiens), sequence (Q99828 whole entry, looked up): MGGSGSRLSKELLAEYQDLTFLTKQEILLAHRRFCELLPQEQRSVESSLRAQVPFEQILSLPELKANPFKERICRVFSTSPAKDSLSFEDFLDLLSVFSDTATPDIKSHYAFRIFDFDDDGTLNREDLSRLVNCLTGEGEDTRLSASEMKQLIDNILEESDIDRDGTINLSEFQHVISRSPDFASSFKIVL
Procedure, shortened: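 Fluorescence polarization competition: CIB1-GST (1 uM final) preincubated with compound 15 min at room temperature, then FITC-labeled alphaIIb peptide (100 nM final) added for another 15 min. Polarization read at Ex 480/Em 540.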

[2] = molecular target: Cytochrome P450 2C9 (Homo sapiens) (UniProt P11712); test: Cytochrome P450 family 2 subfamily C member 9 (CYP2C9) small molecule antagonists: luciferase biochemical (cell-free) qHTS assay (AID 1645842; active = well fitted curve in the direction sought with a large enough effect in the repeat runs; an effect the other way counts as inactive or inconclusive; note: nearly all actives have a fitted effect of over 55% in size; note: potency is the fitted concentration of half-maximal effect; for activity change, negative = inhibition: series mostly up to about 57 µM)
Cytochrome P450 2C9 (Homo sapiens), sequence (P11712 whole entry, looked up): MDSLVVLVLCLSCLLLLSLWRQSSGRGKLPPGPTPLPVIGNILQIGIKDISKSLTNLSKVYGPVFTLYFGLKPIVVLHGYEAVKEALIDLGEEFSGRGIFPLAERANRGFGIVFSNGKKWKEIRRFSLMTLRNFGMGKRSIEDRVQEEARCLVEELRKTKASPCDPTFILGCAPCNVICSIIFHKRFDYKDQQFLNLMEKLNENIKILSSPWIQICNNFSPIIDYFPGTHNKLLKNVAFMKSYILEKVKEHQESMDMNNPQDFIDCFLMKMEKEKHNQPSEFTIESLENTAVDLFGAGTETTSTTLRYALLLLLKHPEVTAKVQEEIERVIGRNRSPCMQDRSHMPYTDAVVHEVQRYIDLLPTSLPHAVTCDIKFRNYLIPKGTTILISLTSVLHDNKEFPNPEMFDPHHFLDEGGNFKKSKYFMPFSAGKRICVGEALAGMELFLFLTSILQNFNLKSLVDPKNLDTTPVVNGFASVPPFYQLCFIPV
Procedure, shortened: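 P450-Glo CYP2C9 system: proluciferin substrate with enzyme in mix containing 0.4% BSA, 10 min at room temperature, then NADPH regeneration solution added and incubated 1 h at 37C. Detection reagent stopped reaction; luminescence read after 20 min as RLU.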

[3] = Primary qHTS for inhibitors of nuclear receptor binding SET domain protein 2 (NSD2) in an RCH-ACV wild type WT cells (2C) (AID 1645877); note: nearly all actives have a fitted effect of over 70% in size; note: potency is the fitted concentration of half-maximal effect
[4] = Primary qHTS for inhibitors of nuclear receptor binding SET domain protein 2 (NSD2) in an isogenic RCH-ACV NSD2 p.E1099K mutant (9B) (AID 1645876); note: nearly all actives have a fitted effect of over 70% in size

SMILES: O=C(Nc1cc(-c2ccccc2)nn1-c1ccccc1F)c1ccc([N+](=O)[O-])cc1
- Potency [1]: inactive
- Potency [2]: 6.74 µM (active)
- Potency [3]: inactive

SMILES: CCC(C)C1NC(=O)C2C(C)CCN2C(=O)C(CC(O)CO)OC(=O)CCNC(=O)C(C)N(C)C(=O)C(C(C)C)N(C)C1=O (centres undefined)
- Potency [1]: inactive
- Potency [4]: inactive

SMILES: O=C(NCC(=O)N1CCCC1)Nc1ccc2ccccc2c1
- Potency [1]: inactive
- Potency [2]: inactive
- Potency [4]: inactive
- Potency [3]: inactive

SMILES: O=C(N[C@@H]1CC[C@@H](c2cccc(F)c2F)CN(CC(F)(F)F)C1=O)N1CCC(n2c(=O)[nH]c3ncccc32)CC1
- Potency [1]: inactive
- Potency [2]: 12 µM (active)
- Potency [3]: 16.3 µM (active)

SMILES: COC(=O)C(CC1(OC(=O)C(C)C)c2ccccc2N2C(=O)C(C)(C)N(O)C21)n1cnc2ccccc2c1=O (centres undefined)
- Potency [1]: inactive
- Potency [4]: inactive

SMILES: C=C1CC[C@@]2(OC1)O[C@H]1CC3C4CC=C5C[C@@H](O[C@@H]6O[C@@H](C)[C@H](O)[C@@H](O)[C@H]6O)C[C@@H](O[C@@H]6O[C@H](C)[C@H](O)[C@H](O)[C@H]6O[C@@H]6O[C@@H](C)[C@H](O)[C@@H](O)[C@H]6O)[C@]5(C)C4CC[C@]3(C)[C@H]1[C@@H]2C (some centres undefined)
- Potency [1]: inactive
- activity change, negative = viability loss [4]: -22.3% [at 9.23 µM]

SMILES: C=C1C(OC(C)=O)C(=O)C2C(C)(C)C(O)CCC2(C)C1CC(OC(C)=O)/C(C)=C/COC(C)=O (centres undefined)
- Potency [1]: inactive
- Potency [4]: inactive

SMILES: CC1(C)CC[C@]2(C(=O)O)CC[C@]3(C)C(=CCC4[C@@]5(C)CC[C@H](O[C@@H]6O[C@H](C(=O)O)[C@@H](O)[C@H](O[C@@H]7O[C@H](CO)[C@H](O)[C@H](O)[C@H]7O)[C@H]6O[C@@H]6O[C@H](CO)[C@@H](O)[C@H](O)[C@H]6O)C(C)(C)C5CC[C@]43C)[C@@H]2C1 (some centres undefined)
- activity change, negative = inhibition [1]: 10.7% [at 12.4 µM]
- activity change, negative = viability loss [4]: -9.66% [at 4.96 µM]

SMILES: Cc1cn(-c2cc(NC(=O)c3ccc(C)c(Nc4nccc(-c5cnccn5)n4)c3)cc(C(F)(F)F)c2)cn1
- Potency [1]: inactive
- Potency [2]: 1.51 µM (active)
- Potency [4]: inactive
- Potency [3]: inactive

SMILES: COc1cc(OC)cc(-c2ccc3c(-c4ccc(F)cc4)[nH]nc3n2)c1
- Potency [1]: inactive
- Potency [2]: 7.56 µM (active)
- Potency [4]: inactive
- Potency [3]: inactive

SMILES: Fc1ccccc1-c1nc2ccn(Cc3ccc(-c4ccc(C(F)(F)F)cc4C(F)(F)F)nn3)cc-2n1
- Potency [1]: inactive
- Potency [2]: 23.9 µM (active)
- Potency [4]: inactive
- Potency [3]: inactive

SMILES: C=C1CC/C=C(/CO)C(=O)C[C@@H]2[C@@H]1C[C@@]2(C)COC(C)=O
- Potency [1]: inactive
- Potency [4]: inactive

SMILES: CC[C@H](NC(=O)c1c(O)c(-c2ccccc2)nc2ccccc12)c1ccccc1
- Potency [1]: inactive
- Potency [2]: 16.9 µM (active)
- Potency [4]: inactive

SMILES: O=C(N[C@H](Cc1ccccc1)C(=O)O)c1sc2cc(F)ccc2c1Cl
- Potency [1]: inactive
- Potency [2]: 16.9 µM (active)
- Potency [4]: inactive
- Potency [3]: inactive

SMILES: CC(C)Oc1ccc(-c2nc(-c3cccc4c3CCC4NCCC(=O)O)no2)cc1C#N (centres undefined)
- Potency [1]: inactive
- Potency [2]: inactive
- Potency [4]: inactive
- Potency [3]: inactive

SMILES: CCCC1=CC2=C(CO1)C(=O)C(C)(O)C(OC(=O)c1c(C)cc(OC)cc1O)C2 (centres undefined)
- Potency [1]: inactive
- Potency [4]: inactive

SMILES: CC(O)C/C=C/C=C/C(=O)OC1C=C2COC(=O)C2(O)C2(C)CCCC(C)(C)C12 (centres undefined)
- Potency [1]: inactive
- Potency [4]: inactive

SMILES: CCC(C)C1NC(=O)C2CCCN2C(=O)C(CC(O)CO)OC(=O)CCNC(=O)C(C)N(C)C(=O)C(C(C)C)N(C)C1=O (centres undefined) (cyclo([X13]PI[NMeV][NMeA][βAla]); configuration not given here)
- Potency [1]: inactive
- Potency [4]: inactive

SMILES: C[C@@]1(C(=O)O)CCC[C@@]2(C)C3=CC[C@H]4C[C@@]3(CC[C@H]12)CC4(O)CO (some centres undefined)
- Potency [1]: inactive
- Potency [4]: inactive
- Potency [3]: inactive

SMILES: CC1(C)C[C@H]2C=C(C=O)[C@]3(C(=O)O)C[C@]3(C)[C@H]2C1
- Potency [1]: inactive
- Potency [4]: inactive

SMILES: Cc1ccccc1N1CCN(S(=O)(=O)C[C@]23CC[C@H](C[C@@H]2NC(=O)[C@@H](N)CCS(C)(=O)=O)C3(C)C)CC1
- Potency [1]: inactive
- Potency [4]: inactive

SMILES: O=C(Cc1ccc(Cl)cc1)Nc1cnccc1C(=O)O
- Potency [1]: inactive
- Potency [4]: inactive
- Potency [3]: inactive

SMILES: COC(=O)CCC1(C)C(C(C)(C)O)C(O)CC2(C)Oc3c(C)c4c(c(OC)c3CC21)C(=O)OC4 (centres undefined)
- Potency [1]: inactive
- Potency [4]: inactive
- Potency [3]: inactive

SMILES: CC(=O)OC[C@]12[C@@H](OC(=O)c3ccoc3)C[C@@H]3[C@@H](OC(C)=O)[C@]1(OC3(C)C)[C@@](C)(O)C[C@H](OC(=O)c1ccoc1)[C@@H]2OC(=O)c1ccoc1
- Potency [1]: inactive
- Potency [4]: inactive
- Potency [3]: inactive

SMILES: C[C@@H]1O[C@@H](O[C@H]2[C@H](OC(=O)[C@]34CCC(C)(C)C[C@H]3C3=CCC5[C@@]6(C)C[C@@H](O)[C@@H](O[C@@H]7O[C@H](CO)[C@@H](O)[C@H](O)[C@H]7O)[C@@](C)(CO)C6[C@H](O)C[C@@]5(C)[C@]3(C)CC4)OC[C@H](O)[C@@H]2O)[C@H](O)[C@H](O[C@@H]2OC[C@](O)(CO)[C@H]2O)[C@H]1O[C@@H]1OC[C@@H](O)[C@H](O[C@H]2O[C@H](C)[C@@H](O)[C@H](O)[C@@H]2O)[C@H]1O (some centres undefined)
- activity change, negative = inhibition [1]: 5.13% [at 12.4 µM]
- activity change, negative = viability loss [4]: -25.2% [at 9.23 µM]

SMILES: O=C(OCC1=CC(Cl)C(O)C(OC(=O)c2ccccc2)C1O)c1ccccc1 (centres undefined)
- Potency [1]: inactive
- Potency [4]: inactive

SMILES: C/C=C/C=C/C(O)=C1/C(=O)[C@]2(C)C3/C(=C(O)/C=C/C=C/C)C(=O)C4(C)C1[C@]1(C)O[C@@]4(O)[C@@]3(C)O[C@@]12O
- Potency [1]: inactive
- Potency [4]: inactive

SMILES: C/C=C1\[C@H](O[C@@H]2O[C@H](CO)[C@@H](O)[C@H](O)[C@H]2O)OC=C(C(=O)OCCc2ccc(O)cc2)[C@H]1CC(=O)OCCc1ccc(O)cc1
- Potency [1]: inactive
- Potency [4]: inactive

SMILES: C[C@H]1CC[C@@]2(OC1)O[C@H]1CC3C4CC[C@H]5C[C@@H](O[C@@H]6O[C@H](CO)[C@H](O[C@@H]7O[C@H](CO)[C@@H](O)[C@H](O[C@@H]8OC[C@@H](O)[C@H](O)[C@H]8O)[C@H]7O[C@@H]7O[C@H](CO)[C@@H](O)[C@H](O)[C@H]7O)[C@H](O)[C@H]6O)[C@H](O)C[C@]5(C)C4=CC(=O)[C@]3(C)[C@H]1[C@@H]2C (some centres undefined)
- Potency [1]: inactive
- activity change, negative = viability loss [4]: -21.3% [at 9.23 µM]

SMILES: CC1CC(=O)C2C(O)(C1)CC(O)C13OC1c1c(O)cccc1C(=O)C23O (centres undefined)
- Potency [1]: inactive
- Potency [4]: inactive

SMILES: CC(C)(O)C1OC1C1=CC(=O)C2(C)OC2C1O (centres undefined)
- Potency [1]: inactive
- Potency [4]: inactive

SMILES: COc1cc(C(=O)OCC2=CCC3C(C(=O)O)=COC(O[C@@H]4O[C@H](CO)[C@@H](O)[C@H](O)[C@H]4O)C23)ccc1O (some centres undefined)
- Potency [1]: inactive
- Potency [4]: inactive
- Potency [3]: inactive
